# Reference: ChEMBL document CHEMBL3433997, “St. Jude Leishmania screening dataset” (2016)
# Target: Solute carrier family 2, facilitated glucose transporter member 1 (Homo sapiens) (UniProt P11166)
# Assay: ST_JUDE_LEISH: Cytotoxicity at 2uM final concentration against transgenic Leishmania Mexicana promastigotes LmGLUT1 that are glucose transport deficient and complemented with the human glucose transporter GLUT1. Activity is measured by DNA content using SYBR green in vitro
# Format: functional
# Chain of Solute carrier family 2, facilitated glucose transporter member 1 (Homo sapiens) (P11166 whole entry): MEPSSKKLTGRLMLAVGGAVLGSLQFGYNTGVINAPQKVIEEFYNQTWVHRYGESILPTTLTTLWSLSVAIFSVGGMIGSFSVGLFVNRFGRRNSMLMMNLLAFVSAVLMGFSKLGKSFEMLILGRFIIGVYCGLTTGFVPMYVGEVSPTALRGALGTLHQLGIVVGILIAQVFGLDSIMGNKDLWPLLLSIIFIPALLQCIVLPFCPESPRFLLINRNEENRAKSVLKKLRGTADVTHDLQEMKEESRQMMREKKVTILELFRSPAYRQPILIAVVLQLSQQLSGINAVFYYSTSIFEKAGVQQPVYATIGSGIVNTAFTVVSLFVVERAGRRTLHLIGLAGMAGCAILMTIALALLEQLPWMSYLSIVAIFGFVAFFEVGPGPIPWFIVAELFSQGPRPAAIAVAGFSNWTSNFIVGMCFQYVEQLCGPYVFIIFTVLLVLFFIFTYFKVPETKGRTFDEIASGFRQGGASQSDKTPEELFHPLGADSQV
row,Compound,inhibition
1,Cc1nc2nc(N)nc(N)c2c(C)c1Cc1ccccc1Br,7.5%
2,Cc1ccc(NS(=O)(=O)c2cccs2)cc1-c1cccc(C(=O)Nc2ccc(F)cc2)c1,2%
3,FC(F)(F)c1ccc(NC(=S)N2CCC(CCN3CCC(c4c[nH]c5ccccc45)CC3)CC2)cc1,5.27%
4,O=C(Nc1ccc(Cl)cn1)c1sc2ccccc2c1O,3.18%
5,CC(C)CNCc1ccc(-c2cccc(CN(CCN(C)C)C(=O)CCC3CCCC3)c2)cc1,30%
6,COc1ccc(Nc2ncc(Cl)c(Nc3cccnc3C(N)=O)n2)cc1N1CCN(C)CC1,89.9%
7,CCCNCc1ccc(-c2ccc(CN(CC3CCCO3)C(=O)C3CC(=O)c4ccccc43)cc2)nc1 (stereo not given),6.13%
8,Cc1cnc(C(=O)Nc2ccc3c(c2)CCCN(Cc2c[nH]c4cnccc24)C3)cn1,11.1%
9,O=C(Cc1cccc(O)c1)NCC(Cc1ccc(O)cc1)c1ccccc1 (stereo not given),0.64%
10,CCOc1cc(CC)ccc1C1CCN(CCCCNC(=O)c2ccc(NC(=O)c3ccc(C#N)cc3)cc2)CC1,2.45%
11,CCc1cc(NC2CCN(C)CC2)nc(Nc2ccc(C)cc2)n1,7.94%
12,CCCc1cnc2nc(N)nc(N)c2c1C,-2.96%
13,O=C(Nc1ccc(F)cc1F)NC1CCN(CCCCCNC(=O)C2CC2c2ccc(Cl)c(Cl)c2)CC1 (stereo not given),0.37%
14,Oc1ccc(Cl)cc1CN1CCCC(COC(c2ccc(F)cc2)c2ccc(F)cc2)C1 (stereo not given),0.85%
15,Cc1cnc(C(=O)Nc2cccc(-c3ccc(-c4nc5cc(F)ccc5[nH]4)cc3)c2)cn1,12.2%
16,CCCOc1ccccc1C(=O)Nc1nonc1-c1ccc(OCC)c(OCC)c1,0.74%
17,CNc1ccc(CNCc2ccc(-c3ccc(-c4nc5cc(C(F)(F)F)ccc5[nH]4)s3)cc2)cc1,2.19%
18,Cc1cc(NCCC(=O)Nc2ccccc2)nc(NCCc2ccccc2)n1,3.62%
19,Cc1ccc(NC(=O)c2ccc(NCCCN3CC(C)CC(C)C3)c([N+](=O)[O-])c2)cc1F (stereo not given),8.68%
20,COc1cc(NC(=O)c2sc(-c3ccc(Cl)cc3)cc2Cl)ccc1OCCN1CCCC1,9.58%

row,Compound,inhibition
1,CC(C)(C)c1ccc(CN2CCC(CNC(=O)c3cc(-c4ccccc4Cl)cs3)C2)cc1 (stereo not given),0.49%
2,Nc1ncc(-c2ccsc2)c2ccc(-c3ccc4cn[nH]c4c3)cc12,3.11%
3,COc1cccc(CC(=O)N2CCC(n3c(C)nc4ccc(F)cc43)CC2)c1,2.08%
4,Cc1cc(NCc2ccccc2)nc2cc(O)ccc12,8.52%
5,OCCN1CCN(C(=S)Nc2ccccc2)CC1,4.19%
6,c1ccc(Oc2ccc(Nc3ccnc(Nc4ccc5cn[nH]c5c4)n3)cc2)cc1,3.91%
7,COCCCNc1nc2cc(OC)c(OC)cc2c2nc(-c3ccccc3)nn12,2.53%
8,Cc1cccc(-c2nc3[nH]c(=O)cc(NC(=O)C(C)C)n3n2)c1,-2.8%
9,O=c1cc(NCCCNCc2ccc3c(c2)OC(F)(F)O3)[nH]c2ccccc12,-0.44%
10,COc1ccc(C(C(=O)NC2CCN(C[C@H](O)c3ccnc4ccc(OC)cc34)CC2)N2CCN(c3ccc(Cl)c(Cl)c3)CC2)cc1 (stereo not given in full),-0.26%
11,CCN1CCC(N(Cc2ccc(-c3ccc(C(F)(F)F)s3)cc2)C(=O)Cn2c(CCc3cccc(F)c3F)nc(=O)c3ccccc32)CC1,6.57%
12,CS(=O)(=O)N1CC2(CCN(CCC(NC(=O)NCc3ccc(Cl)c(Cl)c3)c3ccc(Cl)c(Cl)c3)CC2)c2ccccc21 (stereo not given),0.66%
13,Nc1ccnc2ccc(OCCCCCCc3ccccc3)cc12,-1.77%
14,CNC(=O)C1Cc2c([nH]c3ccc(Br)cc23)C2(CCN(CCc3ccccc3)CC2)N1 (stereo not given),5.38%
15,CC(C)c1ccc(NC(=O)NCCCC2CCCN(CCCCCNC(=O)/C=C/c3ccc(Cl)c(Cl)c3)C2)cc1 (stereo not given),1.47%
16,c1ccc(CN2CCC(NCc3ccccc3-c3ccc(CNC4CCCC4)cc3)CC2)cc1,4.61%
17,O=C(NC1CCN(Cc2ccsc2)CC1)c1ccc(-c2cccc(C(F)(F)F)c2)s1,8.18%
18,Oc1cc(Nc2ccnc3cc(I)ccc23)ccc1F,1.98%
19,COc1ccc(Cc2c(N)nc3nc(N)nc(N)c3c2C)cc1,1.48%
20,COc1ccc2[nH]ccc(=NN=Cc3ccccc3F)c2c1,7.58%
